Here are results for eleven sequences from paper PMC11006913.

Substitutions are numbered along the chain they refer to.

Test in all cases: PBM; 200 nM protein, PBS
Common to all, as to details: dsDNA, one strand shown

Test [1] concerns the target HOXC10 (Homo sapiens, UniProt Q9NYD6 254-340).
The target in test [2] is HOXD13 (Homo sapiens, UniProt P35453 263-343, T313R).
The target of test [3] is HOXD13 (Homo sapiens, UniProt P35453 263-343).
Test [4] addresses HOXC10 (Homo sapiens, UniProt Q9NYD6 254-340, K271E).
In test [5] the target is HOXD13 (Homo sapiens, UniProt P35453 263-343, T313A).
HOXD13 (Homo sapiens, UniProt P35453 263-343, T313A), sequence (P35453 263-343 T313A): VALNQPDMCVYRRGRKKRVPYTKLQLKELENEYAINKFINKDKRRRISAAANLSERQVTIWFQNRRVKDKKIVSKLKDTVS
Test [6] has as its target T1, NKX2-6 (Homo sapiens, UniProt A6NCS4 118-204, R150C).
T1 sequence: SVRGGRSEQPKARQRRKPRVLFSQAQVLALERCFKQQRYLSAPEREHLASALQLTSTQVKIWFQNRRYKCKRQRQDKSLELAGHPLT

Test [7] has as its target HOXA2 (Homo sapiens, UniProt O43364 129-215, R185T).
The target of test [8] is MSX2 (Homo sapiens, UniProt P35548 130-214, R199I).
MSX2 (Homo sapiens, UniProt P35548 130-214, R199I), sequence (P35548 130-214 R199I): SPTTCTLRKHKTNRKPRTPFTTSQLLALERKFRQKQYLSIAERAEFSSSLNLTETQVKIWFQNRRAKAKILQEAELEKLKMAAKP
Test [9] concerns the target HOXA2 (Homo sapiens, UniProt O43364 129-215, R185K).
Test [10] deals with MSX2 (Homo sapiens, UniProt P35548 130-214).
MSX2 (Homo sapiens, UniProt P35548 130-214), sequence (P35548 130-214): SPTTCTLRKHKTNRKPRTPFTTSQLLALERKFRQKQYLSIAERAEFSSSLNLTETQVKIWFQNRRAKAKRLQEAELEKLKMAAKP
Test [11] has as its target MSX2 (Homo sapiens, UniProt P35548 130-214, F161Y).
The target in test [12] is HOXA2 (Homo sapiens, UniProt O43364 129-215, Y150S).
HOXA2 (Homo sapiens, UniProt O43364 129-215, Y150S), sequence (O43364 129-215 Y150S): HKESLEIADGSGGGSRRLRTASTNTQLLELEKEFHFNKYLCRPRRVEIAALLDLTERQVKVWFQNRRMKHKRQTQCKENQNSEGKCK
Test [13] deals with HOXA2 (Homo sapiens, UniProt O43364 129-215).
HOXA2 (Homo sapiens, UniProt O43364 129-215), sequence (O43364 129-215): as the sequence (O43364 129-215 Y150S) above, with S22Y counted along it
Test [14] deals with T2, PAX4 (Homo sapiens, UniProt O43316 9-242, R200K).
T2 sequence: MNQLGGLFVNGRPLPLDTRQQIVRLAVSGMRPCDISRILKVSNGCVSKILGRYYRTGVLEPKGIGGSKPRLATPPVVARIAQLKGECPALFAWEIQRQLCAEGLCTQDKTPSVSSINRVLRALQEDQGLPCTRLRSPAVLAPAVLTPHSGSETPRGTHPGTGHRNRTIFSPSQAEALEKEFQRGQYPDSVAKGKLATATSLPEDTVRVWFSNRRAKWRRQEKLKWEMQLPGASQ

The target in test [15] is T3, PAX4 (Homo sapiens, UniProt O43316 9-242).
T3 sequence: T2 sequence with K192R

The target in test [16] is T4, PAX4 (Homo sapiens, UniProt O43316 9-242, R200Q).
T4 sequence: T2 sequence with K192Q

The target in test [17] is T5, PAX4 (Homo sapiens, UniProt O43316 9-242, F177V).
T5 sequence: T2 sequence with F169V, K192R

For test [18], the target named is T6, PAX4 (Homo sapiens, UniProt O43316 9-242, F177Y).
T6 sequence: T2 sequence with F169Y, K192R

Test [19] addresses T7, PAX4 (Homo sapiens, UniProt O43316 9-242, R227W).
T7 sequence: T2 sequence with K192R, R219W

The target of test [20] is ALX3 (Homo sapiens, UniProt O95076 139-225, N203Q).
ALX3 (Homo sapiens, UniProt O95076 139-225, N203Q), sequence (O95076 139-225 N203Q): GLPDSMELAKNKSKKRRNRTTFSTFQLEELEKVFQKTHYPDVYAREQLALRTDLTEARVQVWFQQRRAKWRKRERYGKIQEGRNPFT
For test [21], the target named is ALX3 (Homo sapiens, UniProt O95076 139-225).
ALX3 (Homo sapiens, UniProt O95076 139-225), sequence (O95076 139-225): as the sequence (O95076 139-225 N203Q) above, with Q65N counted along it
The target in test [22] is ALX3 (Homo sapiens, UniProt O95076 139-225, L168Q).
ALX3 (Homo sapiens, UniProt O95076 139-225, L168Q), sequence (O95076 139-225 L168Q): as the sequence (O95076 139-225 N203Q) above, with L30Q, Q65N counted along it
Test [23] has as its target ALX3 (Homo sapiens, UniProt O95076 139-225, L168V).
Test [24] concerns the target ALX3 (Homo sapiens, UniProt O95076 139-225, N203S).
The target in test [25] is T8, NKX2-6 (Homo sapiens, UniProt A6NCS4 118-204).
T8 sequence: T1 sequence with C33R

In test [26] the target is T9, NKX2-6 (Homo sapiens, UniProt A6NCS4 118-204, F151L).
T9 sequence: T1 sequence with C33R, F34L

Test [27] has as its target ALX4 (Homo sapiens, UniProt Q9H161 200-286).
In test [28] the target is ALX4 (Homo sapiens, UniProt Q9H161 200-286, Q225E).
ALX4 (Homo sapiens, UniProt Q9H161 200-286, Q225E), sequence (Q9H161 200-286 Q225E): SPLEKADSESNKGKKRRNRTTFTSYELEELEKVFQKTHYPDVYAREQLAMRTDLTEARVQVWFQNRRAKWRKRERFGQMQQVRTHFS

HOXC10 (Homo sapiens, UniProt Q9NYD6 254-340, K271E), sequence (Q9NYD6 254-340 K271E): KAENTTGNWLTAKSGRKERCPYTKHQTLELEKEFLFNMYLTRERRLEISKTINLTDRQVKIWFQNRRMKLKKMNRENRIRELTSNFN
HOXC10 (Homo sapiens, UniProt Q9NYD6 254-340), sequence (Q9NYD6 254-340): as the sequence (Q9NYD6 254-340 K271E) above, with E18K counted along it
MSX2 (Homo sapiens, UniProt P35548 130-214, F161Y), sequence (P35548 130-214 F161Y): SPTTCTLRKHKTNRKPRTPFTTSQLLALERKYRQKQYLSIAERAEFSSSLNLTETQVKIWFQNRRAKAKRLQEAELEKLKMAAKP
ALX3 (Homo sapiens, UniProt O95076 139-225, L168V), sequence (O95076 139-225 L168V): as the sequence (O95076 139-225 N203Q) above, with L30V, Q65N counted along it
ALX3 (Homo sapiens, UniProt O95076 139-225, N203S), sequence (O95076 139-225 N203S): as the sequence (O95076 139-225 N203Q) above, with Q65S counted along it
HOXD13 (Homo sapiens, UniProt P35453 263-343), sequence (P35453 263-343): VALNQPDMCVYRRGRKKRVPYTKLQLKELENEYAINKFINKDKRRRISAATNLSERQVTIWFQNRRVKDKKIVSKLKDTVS
HOXD13 (Homo sapiens, UniProt P35453 263-343, T313R), sequence (P35453 263-343 T313R): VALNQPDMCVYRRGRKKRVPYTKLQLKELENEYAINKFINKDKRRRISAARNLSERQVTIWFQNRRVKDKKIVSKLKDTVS
HOXA2 (Homo sapiens, UniProt O43364 129-215, R185K), sequence (O43364 129-215 R185K): as the sequence (O43364 129-215 Y150S) above, with S22Y, R57K counted along it
HOXA2 (Homo sapiens, UniProt O43364 129-215, R185T), sequence (O43364 129-215 R185T): as the sequence (O43364 129-215 Y150S) above, with S22Y, R57T counted along it
ALX4 (Homo sapiens, UniProt Q9H161 200-286), sequence (Q9H161 200-286): as the sequence (Q9H161 200-286 Q225E) above, with E26Q counted along it

For the sequence CCCCGGGC, the binding signal is 9.93 upbm affinity estimate (log intensity, higher = more binding, comparable within an allelic series) in [1]; 9.37 upbm affinity estimate (log intensity, higher = more binding, comparable within an allelic series) in test [2]; 9.35 upbm affinity estimate (log intensity, higher = more binding, comparable within an allelic series) in test [3]; 9.89 upbm affinity estimate (log intensity, higher = more binding, comparable within an allelic series) in [4]; 9.35 upbm affinity estimate (log intensity, higher = more binding, comparable within an allelic series) in test [5].
For the sequence AGATATGG, the binding signal in [1] is 10.7 upbm affinity estimate (log intensity, higher = more binding, comparable within an allelic series).
Regarding AACAATCA, the binding signal in test [1] is 10.9 upbm affinity estimate (log intensity, higher = more binding, comparable within an allelic series).
As for GAGGCCTC, the binding signal in test [1] is 10.1 upbm affinity estimate (log intensity, higher = more binding, comparable within an allelic series); in [6] it was 9.72 upbm affinity estimate (log intensity, higher = more binding, comparable within an allelic series); in test [4], 10.1 upbm affinity estimate (log intensity, higher = more binding, comparable within an allelic series).
In the case of GCCCGCAC, the binding signal in test [1] is 10.1 upbm affinity estimate (log intensity, higher = more binding, comparable within an allelic series); in [7], 7.43 upbm affinity estimate (log intensity, higher = more binding, comparable within an allelic series); in [8], 9.56 upbm affinity estimate (log intensity, higher = more binding, comparable within an allelic series); in test [9], 10.2 upbm affinity estimate (log intensity, higher = more binding, comparable within an allelic series); in test [4] it was 9.97 upbm affinity estimate (log intensity, higher = more binding, comparable within an allelic series); in [10], 9.65 upbm affinity estimate (log intensity, higher = more binding, comparable within an allelic series). Besides, the binding signal in test [11] is 9.65 upbm affinity estimate (log intensity, higher = more binding, comparable within an allelic series); in [12], 10.4 upbm affinity estimate (log intensity, higher = more binding, comparable within an allelic series); in test [13] it was 7.36 upbm affinity estimate (log intensity, higher = more binding, comparable within an allelic series).
Turning to AGGGAGGC, the binding signal in test [1] was 9.98 upbm affinity estimate (log intensity, higher = more binding, comparable within an allelic series); in test [14] it was 9.2 upbm affinity estimate (log intensity, higher = more binding, comparable within an allelic series); in [15], 9.2 upbm affinity estimate (log intensity, higher = more binding, comparable within an allelic series); in test [16], 9.17 upbm affinity estimate (log intensity, higher = more binding, comparable within an allelic series); in test [17], 9.02 upbm affinity estimate (log intensity, higher = more binding, comparable within an allelic series); in [4], 10 upbm affinity estimate (log intensity, higher = more binding, comparable within an allelic series). The binding signal is 9.16 upbm affinity estimate (log intensity, higher = more binding, comparable within an allelic series) in test [18] and 9.18 upbm affinity estimate (log intensity, higher = more binding, comparable within an allelic series) in [19].
Consider AGTCGGCG, for which the binding signal in test [1] is 10.1 upbm affinity estimate (log intensity, higher = more binding, comparable within an allelic series); in test [8], 9.6 upbm affinity estimate (log intensity, higher = more binding, comparable within an allelic series); in [4], 10.1 upbm affinity estimate (log intensity, higher = more binding, comparable within an allelic series); in test [10], 9.58 upbm affinity estimate (log intensity, higher = more binding, comparable within an allelic series); in [11], 9.6 upbm affinity estimate (log intensity, higher = more binding, comparable within an allelic series).
For CGAAGGGC, the binding signal was 9.97 upbm affinity estimate (log intensity, higher = more binding, comparable within an allelic series) in test [1]; 7.68 upbm affinity estimate (log intensity, higher = more binding, comparable within an allelic series) in test [20]; 10.1 upbm affinity estimate (log intensity, higher = more binding, comparable within an allelic series) in test [4]; 7.61 upbm affinity estimate (log intensity, higher = more binding, comparable within an allelic series) in test [21]; 7.69 upbm affinity estimate (log intensity, higher = more binding, comparable within an allelic series) in test [22]; 7.8 upbm affinity estimate (log intensity, higher = more binding, comparable within an allelic series) in test [23]. Further, in [24], the binding signal is 7.67 upbm affinity estimate (log intensity, higher = more binding, comparable within an allelic series).
Take CCCCCAGG: the binding signal in [1] is 10.1 upbm affinity estimate (log intensity, higher = more binding, comparable within an allelic series); in test [20], 7.76 upbm affinity estimate (log intensity, higher = more binding, comparable within an allelic series); in [25], 9.38 upbm affinity estimate (log intensity, higher = more binding, comparable within an allelic series); in test [4] it was 10.1 upbm affinity estimate (log intensity, higher = more binding, comparable within an allelic series); in test [21] it was 7.79 upbm affinity estimate (log intensity, higher = more binding, comparable within an allelic series); in [22], 7.67 upbm affinity estimate (log intensity, higher = more binding, comparable within an allelic series). Besides, the binding signal in [26] is 9.1 upbm affinity estimate (log intensity, higher = more binding, comparable within an allelic series); in test [23], 7.72 upbm affinity estimate (log intensity, higher = more binding, comparable within an allelic series); in test [24] it was 7.71 upbm affinity estimate (log intensity, higher = more binding, comparable within an allelic series).
Regarding GTCATGAA, the binding signal in [1] was 10.8 upbm affinity estimate (log intensity, higher = more binding, comparable within an allelic series).
Take AGCGCTTG: the binding signal in [1] is 10 upbm affinity estimate (log intensity, higher = more binding, comparable within an allelic series); in test [27] it was 7.96 upbm affinity estimate (log intensity, higher = more binding, comparable within an allelic series); in [28] it was 8.27 upbm affinity estimate (log intensity, higher = more binding, comparable within an allelic series); in test [4], 10.1 upbm affinity estimate (log intensity, higher = more binding, comparable within an allelic series).
